Screening data: PubChem, several laboratories
p-CIP stab down = compounds decreasing mouse p/CIP protein stability; decrease of EGFP signal, % at 10 µM; actives 0.01% (n = 290,000); AID 1984; F442A p/CIP-EGFP cells, EGFP fluorescence, 16 h;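 active means EGFP signal decrease of at least 30% at 10 µM or well 3 SD below plate mean, unless failing retest; inactive means the rest, including hits failing retest or dose response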
AddAB inh = less growth of phage-infected E. coli with AddAB. E. coli expressing H. pylori AddAB, absorbance growth. inhibition, % at 11.9 µM. actives 0.29% (n = 330,000). AID 435030; in the data active means inhibition above about 12%;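 further: 0% = vehicle wells of infected cells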
E coli growth-1 = reduces bacterial viability in AddAB counter-screen; E. coli V3065 growth, OD600 absorbance, 18 h; inhibition, % at 11.9 µM; actives 0.27% (n = 330,000);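 active means inhibition above the campaign's mean inhibition across all tested compounds plus 3 SD, cut at about 9.9% in these data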;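 further: uninfected addAB+ strain grown without phage in ampicillin broth; 0% = DMSO wells and 100% = ciprofloxacin 0.95 µg/ml wells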
phage Ecoli inh = E. coli growth loss with phage present | growth absorbance | inhibition, % at 11.9 µM | actives 0.26% (n = 360,000) | AID 651602; in the data active means inhibition above about 11%
E coli growth-2 = inhibitors of Escherichia coli growth. OD600, 23 h; hits give low values. OD600 absorbance (concentration not given with the values). actives 0.21% (n = 330,000). AID 1053175;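 active means OD600 absorbance below the run mean of sample wells minus 3.6 SD, in any replicate, cut at about 0.56 in these data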
Tat transport = inhibitors of E. coli Tat protein transport. actives 0.036% (n = 340,000). inhibition, % at 10 µM. E. coli MC4100 TorA-mCherry Tat export, fluorescence;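 active means mean replicate inhibition at least 50% and at least half of replicates individually reaching 50%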;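 further: exported cargo escapes ClpAP degradation while cytoplasmic cargo is degraded and loses fluorescence; 0% = median of neutral control wells and 100% = median of NaSCN control wells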
RecBCD conf = confirmation: growth loss of phage-infected RecBCD+ E. coli (RecBCD inhibitor screen). E. coli V66 + T4 2- phage, growth OD. AID 651982. actives 45% (n = 890). shares compounds with phage Ecoli inh. inhibition, % at 11.9 µM;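 active means mean inhibition over triplicates exceeding the hit threshold derived in the original primary screen, cut at about 11% in these data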
Ecoli viability = bacterial viability inhibition counter-screen for RecBCD. inhibition, % at 11.9 µM. shares compounds with phage Ecoli inh. E. coli viability, absorbance (OD) growth. actives 29% (n = 890); in the data active means inhibition above about 20%;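 further: E. coli strain V66 grown with compound alone and no phage infection; 0% = bacteria with DMSO vehicle only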
AddAB phage OD = growth loss of phage-infected AddAB E. coli, RecBCD counter-screen. E. coli expressing H. pylori AddAB + T4 phage, OD growth; gene 2 mutant T4, recBCD-deleted host. actives 45% (n = 890). shares compounds with phage Ecoli inh. AID 651984. inhibition, % at 11.9 µM;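 active means mean inhibition above the solvent-only control wells' mean plus 3 SD, cut at about 22% in these data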;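 further: higher means less bacterial growth from phage killing when AddAB is blocked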
* marks the source's active call; other numbers are inactive results; / = no result given. Only some compounds are listed: those with a hit (about 0.51% of all), similar ones and a draw of the others.

SMILES | p-CIP stab down | AddAB inh | E coli growth-1 | phage Ecoli inh | E coli growth-2 | Tat transport | RecBCD conf | Ecoli viability | AddAB phage OD
CC(N)C(=O)NC1C2C(=C(O)CC(O)C2O)C(=O)OC1(C)C(Cl)Cl (configuration not stated) | / | / | / | 98.7* | / | 82.3* | 104.2* | 106.1* | 97.0*
Oc1c(Cl)cccc1Cc1cc(Cl)cc(Cl)c1O | / | / | / | 14.5* | 0.383* | 5.2 | 4.9 | 7.8 | 6.5
Fc1ccc(N2Cc3ccccc3-n3nncc3C2)cc1 | / | / | / | 1.6 | / | / | / | / | /
CN(C)C1C(=O)C(C(N)=O)=C(O)C2(O)C(=O)C3=C(O)c4c(O)cccc4C(C)(O)C3C(O)C12 (configuration not stated) | 2.8 | -2.4 | -3.2 | 98.9* | 0.064* | 138.0* | 101.5* | 104.1* | 102.4*
COc1ccc(NC(=O)C2C3CCC(O3)C2C(=O)O)c(OC)c1 (configuration not stated) | -6.6 | 0.8 | -0.7 | -1.2 | / | -6.2 | / | / | /
